Bioassay records (PubChem BioAssay)
The list is not random: actives were taken first. Their share in the collection is about 5.5%.
FBPA coupling cs – inhibits coupling enzyme system, counter-screen for aldolase hits | coupling enzyme system counterscreen, AmpLite Red fluorescence | activity change, negative = inhibition, % at 58.2 µM, hits read low | actives 0.67% (n = 290,000); in the data active = activity change below about -30%
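Coupling enzymes only (glyceraldehyde-3-phosphate) + compound, at 57.5 uM final, 10 min RT; add substrate/coupling/AmpLite Red mix, 20 min RT; fluorescence ex 525/em 598 nm. Actives flag coupling-system interference.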
Giardia kill – Giardia lamblia killing | activity change, % at 7.66 µM, hits read low | Giardia lamblia trophozoite viability | actives 0.15% (n = 340,000); in the data active = activity change below about -80%; inconclusive = between about -30% and that limit;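 also: parasites exposed to compound for two days anaerobically before the ATP read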
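Giardia lamblia trophozoites (100 cells/well) were incubated with compounds for 48 h at 37 deg C under anaerobic conditions. Viability was read as ATP content by one-step luminescence after 15-30 min at room temperature.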
ELG1 DNA repair – blocks ELG1-dependent DNA repair in HEK293T cells; actives 2.3% (n = 330,000); Potency, µM (highest dose often 46.1 µM), actives largely listed as inhibitors; HEK293T ELG1-luciferase reporter, luminescence, 16 h; DNA damage induced by 5-fluorouridine; AID 504467; also: nearly all actives have a fitted effect of over 55% in size
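Step one: seed 2,000 cells per well. Step two: pin-transfer compound or DMSO alongside 5-fluorouridine. Step three: incubate 16 hr, 37 °C, 5% CO2. Step four: add ONE-Glo, wait 30 min, read luminescence.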
Sfp PPTase inh – inhibitors of Bacillus subtilis Sfp phosphopantetheinyl transferase. Q9F4F7. Biochemical Sfp PPTase activity, qHTS. Potency, µM, usual class: inhibitors. actives 3.5% (n = 310,000);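 also: the enzyme is Sfp with the accession as filed and its product quenches rhodamine fluorescence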
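Reaction rates are the 30-min fluorescence difference (ex 525, em 598 nm) in wells containing 15 nM Sfp, 5 uM rhodamine-CoA and 12.5 uM BHQ-2-YbbR at pH 7.6 with 10 mM MgCl2.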
Numbers stand for hits; 0 = inactive; ? = inconclusive; - = no result given. Unless noted, calls follow the shape of the dose curve; as a rule, active = well fitted curve in the direction sought with a large enough effect; inconclusive = small, poorly fitted or top-dose-only effect, or another doubt; inactive = no such curve, though single readings can be large; an effect the other way counts as inactive or inconclusive.

SMILES | FBPA coupling cs | Giardia kill | ELG1 DNA repair | Sfp PPTase inh
Cc1ccc(-n2c(C)c([N+](=O)[O-])c3ccc(O)cc32)cc1 | 0 | - | ? | 18µM
COc1cc2c(C#N)c(N3CCN(c4ccccc4OC)CC3)nc(N)c2c(N)n1 | -52 | 0 | 9.2µM | 0
O=C(c1ccc(COc2ccc3ccccc3c2)o1)N1N=C(C(F)F)CC1(O)C(F)F (stereo not given) | 0 | 0 | 0 | 32µM
O=C(c1ccc(-c2ccc([N+](=O)[O-])cc2Cl)o1)N1CCOCC1 | 0 | 0 | ? | 40µM
CCc1ccccc1NC(=O)C1C2C=CC(O2)C1C(=O)O (stereo not given) | 0 | 0 | 0 | 0
Cc1ccc(Cl)cc1Nc1nc(-c2sc(NC(=O)c3ccco3)nc2C)cs1 | 0 | 0 | 8.2µM | 0
CCOC(=O)c1cc2occc2n1CC(=O)N1CCCc2ccccc21 | 0 | 0 | 0 | 79µM
Cn1c(=O)[nH]c(NCCc2ccc(O)cc2)c([N+](=O)[O-])c1=O | - | 0 | - | -
CN1CCN(CCCCOc2ccccc2C=O)CC1 | 0 | 0 | 0 | 25µM
CC1=CN(S(=O)(=O)c2ccc(C)cc2)C[C@@H]2[C@H]3CC[C@H](C3)[C@H]12 | - | 0 | 0 | -
CCOc1cc(/C=C\[N+](=O)[O-])ccc1OCC(=O)N1CCOCC1 | 0 | 0 | 0 | 39.8µM
CC(C)(C)NC(=O)CSc1nnc(-c2ccco2)n1Cc1ccco1 | 0 | 0 | 0 | 0
NC(=O)c1cc[n+](Cc2ccccc2Cl)cc1 | 0 | 0 | ? | 0
CC1CN(CC(O)COC(c2ccc(Cl)cc2)c2ccc(Cl)cc2)CC(C)O1 (stereo not given) | 0 | 0 | 18.4µM | ?
Cc1ccc(N(Cc2cc3ccc(C)cc3[nH]c2=O)C(=O)c2ccco2)cc1 | 0 | 0 | 0 | 22µM
CCOC(=O)N1CCC(NC(=O)CS(=O)Cc2nc(-c3ccc(Cl)cc3)oc2C)CC1 (stereo not given) | - | 0 | ? | 0
CN(C)CCNCCCOc1ccccc1-c1ccccc1 | 0 | - | 0 | 50µM
COc1ccc(CNc2ccc3cn[nH]c3c2)c(OC)c1OC | -47 | 0 | ? | 0
Nc1ccc(C(=O)O)c(O)c1 | 0 | 0 | 0 | 0
COc1ccc(NC(=O)CN(C)C(=O)c2ccccc2Sc2ncnc3sc(C)c(C)c23)cc1 | - | 0 | 16µM | -
COC(=O)c1ccc(Oc2nc3c(c(=O)n(C)c(=O)n3C)n2CCC(C)C)cc1 | 0 | 0 | 0 | 0
COc1cc(CNC2CCCc3ccccc32)cc(OC)c1OC (stereo not given) | 0 | 0 | 0 | 50µM
CC1(C)CC2CC(C)(CN2C(=O)COC(=O)c2ccc(NC(=O)CC#N)cc2)C1 (stereo not given) | - | 0 | 0 | -
COC(=O)c1cc(NC(=O)c2cc(-c3ccc(OC)cc3)oc2C(F)(F)F)ccc1N1CCOCC1 | 0 | 0 | 23.1µM | 0
CC(C)(C)c1ccc(C(=O)N/C(=C\c2ccco2)C(=O)Nc2ccccc2C(=O)O)cc1 | 0 | 0 | ? | 50.1µM
SMILES | FBPA coupling cs | Giardia kill | ELG1 DNA repair | Sfp PPTase inh
Cc1ccc(C2(C)NC(=O)N(CC(=O)Nc3nc(-c4ccccn4)cs3)C2=O)cc1 (stereo not given) | - | 0 | ? | -
Cc1ccc(-c2csc(Nc3ccc(S(N)(=O)=O)cc3)n2)o1 | 0 | 0 | 0 | 10µM
O=[N+]([O-])c1cc(C(F)(F)F)cc([N+](=O)[O-])c1Sc1n[nH]c(C(F)(F)F)n1 | 0 | 0 | 0 | 56µM
COc1ccc(Nc2nc3nonc3nc2N2CCCCC2)cc1 | 0 | 0 | 20.6µM | 0
COc1ccc(-n2cccc2/C=C/[N+](=O)[O-])cc1 | 0 | 0 | 23.1µM | ?
CCOc1ccc(NC(=O)CN(c2ccc([N+](=O)[O-])cc2)S(=O)(=O)c2ccccc2)cc1 | 0 | 0 | 10µM | 0
CCCN1C(=O)/C(=C/c2ccc(C)s2)SC1=Nc1ccc(OC)cc1 | 0 | 0 | 0 | 0
CN(CCOc1ccccc1)CC(=O)Nc1ccc(Cl)c(S(=O)(=O)N(C)C)c1 | 0 | 0 | ? | 56µM
O=S(=O)(Cc1ccccc1)N(O)c1ccccc1 | 0 | 0 | 0 | 50µM
NC[C@@H]1O[C@H](c2ccccc2)Cc2c1ccc(O)c2O | 0 | - | - | 79.4µM
C=C1C[C@@]23CC4C5[C@@]6(C)C[C@H](O)C[C@@]57C2[C@H](O)[C@@H]1[C@H](O)[C@H]3[C@H]7N4C6 | 0 | - | - | 0
Cn1cnnc1Sc1ccc(C(F)(F)F)cc1[N+](=O)[O-] | 0 | 0 | 8.2µM | 0
CN(C)c1ccc(-c2nc(NCc3cccnc3)c3ccccc3n2)cc1 | 0 | - | - | ?
CS(=O)(=O)c1ccc2c(c1)sc1nc(=O)c(/C=C3/C=CC(=O)C(O)=C3)c(N)n12 | 0 | 0 | ? | 32µM
CNC(=O)c1ccc(C)c(NC(=O)C2=C(C)OCCS2)c1 | 0 | 0 | 0 | 0
COC(=O)c1ccc(C(NC(=O)OCc2ccccc2)/C(=C/[C@@H](C)C(=O)NCCc2c[nH]c3ccccc23)c2cccnc2)cc1 (stereo not given in full) | 0 | - | - | 0
COc1cccc(NC(=S)Nc2cccc3ccccc23)c1 | 0 | 0 | ? | 0
CC(Sc1n[nH]c(N)n1)C(=O)Nc1cccc2ccccc12 (stereo not given) | - | 0 | 0 | -
CCC(C)NC(=O)c1ccc2nc(-c3ccco3)c(-c3ccco3)nc2c1 (stereo not given) | - | 0 | - | -
COc1c(F)c(F)c(C(=O)Nc2ccc(N3CCN(C(C)=O)CC3)c(Cl)c2)c(F)c1F | 0 | 0 | 23.1µM | 0
C=CCOc1ccc(C2=NOC(C(=O)Nc3ccc4c(c3)OCCO4)C2)cc1 (stereo not given) | 0 | 0 | 0 | 0
CCCc1nn2c(=O)cc(COc3ccc(NC(=O)c4ccco4)cc3)nc2s1 | - | 0 | 0 | 0
S=C(NCc1ccco1)N1CCN(C/C=C/c2ccccc2)CC1 | 0 | 0 | ? | 79µM
COc1ccc(NC(=O)COC(=O)CNC(=O)COc2ccccc2)cc1OC | - | 0 | 0 | -
COCc1ccc(C(=O)Nc2cccc(S(=O)(=O)N(C)c3ccccc3)c2)cc1 | - | 0 | 18µM | -
SMILES | FBPA coupling cs | Giardia kill | ELG1 DNA repair | Sfp PPTase inh
COc1ccc(-c2ccc3c(c2)C2CC3CCN2C(=O)C(C)(C)C)cc1 (stereo not given) | - | 0 | - | -
CCn1c(CNc2ccc(OC)cc2)nnc1SCC(=O)N1CCCc2ccccc21 | 0 | 0 | 0 | 0
CCOC(=O)c1ccc(NC(=O)C2CCN(S(=O)(=O)c3ccccc3)CC2)cc1 | - | 0 | - | -
O=C(O)/C=C/C(=O)Nc1ccc(Cl)cc1C(=O)c1ccccc1 | 0 | 0 | 0 | 79.4µM
Cc1ccnc(NC(=O)C2CC(=O)N(Cc3ccccc3)C2)c1 (stereo not given) | - | 0 | ? | -
COC(=O)c1ccc(C(NC(=O)OCc2ccccc2)/C(=C/[C@@H](C)C(=O)NCCF)c2cccnc2)cc1 (stereo not given in full) | 0 | - | - | 0
O=C(c1ccco1)N(c1ccccn1)c1ccccn1 | 0 | 0 | 0 | 0
COC(=O)C1C(C)OC(=O)NC1c1ccccc1 (stereo not given) | 0 | - | - | 0
COc1ccccc1-c1cc(C(=O)N/N=C/C=C/c2ccccc2[N+](=O)[O-])c2ccccc2n1 | 0 | 0 | 16µM | 0
COC(=O)CSC1=C(C#N)C(=O)NC(c2ccccc2)S1 (stereo not given) | 0 | 0 | 0 | 32µM
COc1ccc(S(=O)(=O)NNc2nc(C)cc(C)n2)cc1[N+](=O)[O-] | - | 0 | 0 | 50µM
CCOC(=O)N1CCN(C(=O)c2ccc3nc(-c4ccccc4)c(-c4ccccc4)nc3c2)CC1 | - | 0 | 23.1µM | 0
O=C(N/N=C/c1ccc(Cl)cc1Cl)c1ccc(-n2cnnn2)cc1 | - | 0 | 0 | -
COc1ccccc1NS(=O)(=O)c1ccc2[nH]c(=S)oc2c1 | - | 0 | 0 | -
